Laboratory results reported in PubChem BioAssay (NCATS).
“And” between values parts separate entries of the source, which are not always exact repeats. Equal values may be shown once. Inconclusive results are not listed. A number with no mark means an inactive call. The source made the active and inactive calls. Calls come from the whole dose curve; as a rule, active = well fitted cell-killing curve with a large enough effect; inconclusive = small, poorly fitted or top-dose-only effect, or effect the other way; inactive = flat fitted curve, though single readings scatter.

experiment: qHTS assay for cell viability of HEK293 cells (AID 743288); settings: ATP luminescence (CellTiter-Glo), 18 h; max response: stronger effect = lower value; note: nearly all actives have a fitted effect of over 50% in size
From the text: National Center for Advancing Translational Sciences [NCATS]
NIH Chemical Genomics Center [NCGC]
U.S. Environmental Protection Agency [EPA]
National Institutes of Environmental Health Sciences [NIEHS]
National Toxicology Program [NTP]
U.S. Food and Drug Administration [FDA]
The CellTiter-Glo Luminescent Cell Viability Assay (Promega, Madison, WI) is a homogeneous method to determine the number of viable cells in culture based on quantitation of the ATP present, which signals the presence of metabolically active cells. This cell viability assay was used to screen environmental chemicals in the Hek293 cell line.
Tox21 Assay Protocol Summary:
Cell viability after compound treatment was measured using a luciferase-coupled ATP quantitation assay (CellTiter-Glo viability assay, Promega, Madison, WI) in parental HEK293 cells. Total intracellular ATP content corresponds to the number of metabolically competent cells after compound treatment. The cells were dispensed at 2,000 cells/5 uL/well in 1,536-well white/solid bottom assay plates using a Flying Reagent Dispenser (Aurora Discovery, San Diego, CA). The cells were incubated a minimum of 5 h at 37 C, followed by the addition of 23 nL of compounds dissolved in DMSO, positive controls or DMSO only using a pintool work station (Kalypsys, San Diego, CA). The assay plates were incubated for 18 h at 37 C, followed by the addition of 5 uL/well of CellTiter-Glo reagent. After 30 min incubation at room temperature, the luminescence intensity of the plates was measured using a ViewLux plate reader (PerkinElmer, Shelton, CT).
% is set by controls: 0 for no effect and ±100 for the full control effect; potency is the fitted concentration of half-maximal effect.

Q: With `CCNc1nc(NC(C)(C)C)nc(SC)n1` as the compound, how does the max response read?
A: -12.7%

Q: Which max response does the source give for `O=[As](O)(O)O` here?
A: -4.83%

Q: For `N#CC(Cl)Cl`, which Potency is on record?
A: 14.1 µM (active)

Q: For `COc1ccc(C(O)(c2cncnc2)C2CC2)cc1` (stereo not given), which max response is on record?
A: -5.84%

Q: With `Nc1cnn(-c2ccccc2)c(=O)c1Cl` as the compound, how does the max response read?
A: -10.4%

Q: Which max response does the source give for `O=C(O)C(F)(F)C(F)(F)C(F)(F)C(F)(F)C(F)(F)C(F)(F)C(F)(F)C(F)(F)F` here?
A: -7.25% and -13%

Q: Which max response does the source give for `CC(C)=CC1[C@H](C(=O)OCc2cccc(Oc3ccccc3)c2)C1(C)C` (stereo not given in full) here?
A: -10.6%

Q: For `N#CN=C1SCCN1Cc1ccc(Cl)nc1`, which max response is on record?
A: 1.43%

Q: For `CCOP(=O)(OCC)OP(=O)(OCC)OCC`, which max response is on record?
A: -8.91%

Q: With `CC(C)(c1ccccc1)c1cc(-n2nc3ccccc3n2)c(O)c(C(C)(C)c2ccccc2)c1` as the compound, how does the max response read?
A: -7.76%

Q: With `FC(F)(F)c1ccc(OCCCOc2c(Cl)cc(OCC=C(Cl)Cl)cc2Cl)nc1` as the compound, how does the max response read?
A: -6.52%

Q: With `CCc1nn(C)c(C(=O)NCc2ccc(C(C)(C)C)cc2)c1Cl` as the compound, how does the max response read?
A: -25.1%

Q: With `CCOP(N)(=O)Oc1ccc(SC)c(C)c1` (stereo not given) as the compound, how does the max response read?
A: -8.45%

Q: For `CC(C)(C)C(O)/C(=C\c1ccc(Cl)cc1Cl)n1cncn1` (stereo not given), which max response is on record?
A: -6.74%

Q: For `CN(c1c(Br)cc(Br)cc1Br)c1c([N+](=O)[O-])cc([N+](=O)[O-])cc1C(F)(F)F`, which Potency is on record?
A: 39.8 µM (active)

Q: Which max response does the source give for `CC(C)COP(=O)(OCC(C)C)OCC(C)C` here?
A: -10%

Q: With `Nc1nc(N)nc(Cl)n1` as the compound, how does the max response read?
A: -6.86% and -11.8% and -2.3%

Q: Which Potency does the source give for `CCC[CH2][Sn]([CH2]CCC)([CH2]CCC)[O][Sn]([CH2]CCC)([CH2]CCC)[CH2]CCC` here?
A: 31.6 µM (active)

Q: Which max response does the source give for `C=CC(=O)OCCCCCC(C)C` here?
A: 4.71%

Q: Which max response does the source give for `CNC(=O)O/N=C/C(C)(C)S(C)(=O)=O` here?
A: 0.485%

Q: Which max response does the source give for `N#CCNC(=O)c1cnccc1C(F)(F)F` here?
A: -6.61%

Q: Which max response does the source give for `COC(C)(C)CCC[C@H](C)C/C=C/C(C)=C/C(=O)OC(C)C` here?
A: -5.99%

Q: Which Potency does the source give for `[Cl][Sn]([c]1ccccc1)([c]1ccccc1)[c]1ccccc1` here?
A: 2.82 µM (active)

Q: For `CCCCCCCCCCCCCCC(Br)C(=O)O` (stereo not given), which max response is on record?
A: 3.54%

Q: For `Oc1ccc(C(c2ccc(O)cc2)(C(F)(F)F)C(F)(F)F)cc1`, which max response is on record?
A: -18.6%

Q: With `CCCCC(C#N)(Cn1cncn1)c1ccc(Cl)cc1` (stereo not given) as the compound, how does the max response read?
A: -11.8% and -12.8%

Q: Which max response does the source give for `Cc1cc(Cl)ccc1N=CN(C)C` here?
A: -10.1%

Q: With `CC(O)CN(CC(C)O)CC(C)O` (stereo not given) as the compound, how does the max response read?
A: -4.13%

Q: With `COc1nc(C)nc(NC(=O)NS(=O)(=O)c2ccccc2Cl)n1` as the compound, how does the max response read?
A: -13%

Q: With `COC(=O)c1ccccc1S(=O)(=O)NC(=O)Nc1nc(C)nc(OC)n1` as the compound, how does the max response read?
A: 9.36%

Q: With `CSc1nnc(C(C)(C)C)c(=O)n1N` as the compound, how does the max response read?
A: -4.13%

Q: With `O=S(=O)(c1ccc(O)cc1)c1ccc(O)cc1` as the compound, how does the max response read?
A: -8.18%

Q: For `CCOP(=S)(OCC)Oc1ccc(S(C)=O)cc1` (stereo not given), which max response is on record?
A: -11.8%

Q: Which max response does the source give for `O=C(NC(=O)c1c(F)cccc1F)Nc1cc(Cl)c(OC(F)(F)C(F)F)c(Cl)c1` here?
A: -28.3%

Q: With `CC(C)=C[C@@H]1[C@@H](C(=O)OCN2C(=O)C3=C(CCCC3)C2=O)C1(C)C` as the compound, how does the max response read?
A: -11.5%

Q: With `CCC[CH2][Sn]([CH2]CCC)[CH2]CCC` as the compound, how does the Potency read?
A: 28.2 µM (active)

Q: For `O=C(O)[C@@H]1[C@H](C(=O)O)[C@@]2(Cl)C(Cl)=C(Cl)[C@]1(Cl)C2(Cl)Cl`, which max response is on record?
A: -18.3%

Q: With `CNC(=O)O/N=C(\SC)C(=O)N(C)C` as the compound, how does the max response read?
A: -24.8%

Q: For `O=C(O)C1(O)c2ccccc2-c2ccc(Cl)cc21` (stereo not given), which max response is on record?
A: -18.3%

Q: With `c1ccc2cc3c(cc2c1)-c1cccc2cccc-3c12` as the compound, how does the max response read?
A: 4.38% and -18.8%
